Assay results: PubChem BioAssay (NCATS)
Where “and” joins values, the source holds several entries; their conditions need not be identical. Identical values can stand only once. A number with no mark means an inactive call. Records with an inconclusive call do not appear. A call without a number means that no potency is given here. Calls of active or inactive are those of the source. Unless noted, calls come from the whole dose curve; as a rule, active = well fitted curve in the direction sought with a large enough effect; inconclusive = small, poorly fitted or top-dose-only effect, or another doubt; inactive = no such curve, though single readings can be large; an effect the other way counts as inactive or inconclusive.

What was measured:
[1] = molecular target: Mitogen-activated protein kinase 10 (Mus musculus) (UniProt Q61831); experiment: JNK3 AlphaScreen Assay (AID 530; active = well fitted curve in either direction with a large enough effect, not every such curve was filed as active;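 note: kinase came from lysate of stimulated human HepG2 cells; signal reports phosphorylation of biotinylated GST-cJun 1-79 at Ser73 with 10 µM ATP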)
Procedure, shortened: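 JNK3 came from HepG2 lysates pre-activated with IL-1beta and TNF-alpha and phosphorylated biotinylated GST-cJun (1-79) at 10 uM ATP, pH 7.6, room temperature. Compounds were titrated. AlphaScreen signal used anti-phospho-cJun (Ser73) antibody.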

[2] = Cell Viability - NIH 3T3 (AID 541); details: NIH 3T3 cell viability, qHTS; activity change, negative = cytotoxicity: at 92.2 µM (top of the series);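 note: cells exposed to compound for 40 hours; nearly all actives have a fitted effect of over 25% in size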
Procedure, shortened: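 NIH 3T3 mouse embryo fibroblasts (1000 cells/well) were plated in complete medium and treated with compound for 40 hr at 37 °C. Viability was read as intracellular ATP by CellTiter-Glo luminescence; AC50 values came from Hill-equation fits of concentration-response data.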

[3] = Cell Viability - Mesenchymal (AID 546);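 note: cells exposed to compound for 40 hours before reading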
Procedure, shortened: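 Normal human renal glomerulus-derived kidney mesenchymal cells, 1000 per well in complete medium, were treated with compounds for 40 hr at 37 °C. Viability was read as intracellular ATP by CellTiter-Glo luminescence; AC50 values came from Hill-equation fits of qHTS concentration-response data.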

[4] = Cellular Toxicity (caspase-3) MRC-5 (AID 659)
Procedure, shortened: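 Luminescence from caspase-cleaved aminoluciferin substrate (Caspase-Glo 3/7, 1 hr RT) reports caspase 3/7 activity in MRC-5 lung fibroblasts after 16 hr compound exposure. Normalized to DMSO basal and 10 uM staurosporine as 100%; AC50 from Hill fits.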

[5] = Cellular Toxicity (caspase-3) Hek293 (AID 664); details: HEK293 caspase-3 activation, DMSO = 0%, 100 µM tamoxifen = 100%; at 92.2 µM (top of the series);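 note: cells exposed to compound for 16 h at 37 °C before readout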
Procedure, shortened: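 HEK293 cells were exposed to compounds in complete medium for 16 hr at 37 °C, then caspase-3/7 activity was read by Caspase-Glo 3/7 luminescence after 20 min at room temperature. Data normalized to DMSO and 100 uM tamoxifen; AC50 from Hill fits.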

[6] = molecular target: Cytochrome P450 3A4 (Homo sapiens) (UniProt P08684); experiment: qHTS Assay for Inhibitors and Substrates of Cytochrome P450 3A4 (AID 884); note: nearly all actives have a fitted effect of over 50% in size; note: potency is the fitted concentration of half-maximal effect
Sequence of Cytochrome P450 3A4 (Homo sapiens) (P08684 whole entry, looked up): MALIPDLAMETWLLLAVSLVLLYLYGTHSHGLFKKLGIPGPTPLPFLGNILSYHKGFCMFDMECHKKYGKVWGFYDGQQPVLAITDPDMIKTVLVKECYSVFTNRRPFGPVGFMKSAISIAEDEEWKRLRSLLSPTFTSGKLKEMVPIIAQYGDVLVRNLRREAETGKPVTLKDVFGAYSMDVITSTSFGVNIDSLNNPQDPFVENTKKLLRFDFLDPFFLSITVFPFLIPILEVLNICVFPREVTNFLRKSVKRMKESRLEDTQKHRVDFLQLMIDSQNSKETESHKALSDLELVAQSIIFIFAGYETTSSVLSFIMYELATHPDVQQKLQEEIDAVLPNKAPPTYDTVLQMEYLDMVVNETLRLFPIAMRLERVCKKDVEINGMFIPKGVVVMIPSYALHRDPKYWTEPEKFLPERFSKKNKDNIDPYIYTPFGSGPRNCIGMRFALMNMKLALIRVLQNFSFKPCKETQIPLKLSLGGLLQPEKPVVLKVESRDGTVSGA
Procedure, shortened: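 20 nM human CYP3A4 with 25 uM Luciferin-PPXE (at KM) in 200 mM KPO4, preincubated 10 min with compound; NADPH regeneration started a 60 min RT reaction. Luciferin detected by luminescence, normalized to 57 uM ketoconazole as full inhibition.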

[7] = MultiTox-Fluor Cytotoxicity Assay - LYMP1-002 - Live Cells (AID 955)
Procedure, shortened: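 Human lymphoblastoid LYMP1-002 cells, 2500/well in complete medium, rested 5 hr at 37 C, then exposed to compounds for 16 hr at 37 C. Live-cell protease cleavage of GF-AFC read by fluorescence (Ex/Em 405/510) after 60 min at room temperature; AC50 from Hill fits.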

[8] = MultiTox-Fluor Cytotoxicity Assay - LYMP1-002 - Dead Cells (AID 960); note: nearly all actives have a fitted effect of over 60% in size
Procedure, shortened: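 Human lymphoblastoid cells (LYMP1-002), 2500/well in complete medium, were exposed to compounds for 16 hr at 37 C. Dead-cell protease activity was read as bis-AAF-R110 fluorescence (Ex/Em 485/520), normalized to DMSO and 15 uM tetraoctylammonium bromide; AC50 from Hill fits.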

[9] = Cell Viability - LYMP2-003 (AID 965);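 note: cells exposed to compounds for 24 h before reading; nearly all actives have a fitted effect of over 50% in size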
Procedure, shortened: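 Acute cytotoxicity is scored as a concentration-dependent drop in intracellular ATP, measured by luciferase luminescence in human lymphoblastoid cells treated for 24 hours at 37 C. AC50 values derive from Hill-equation modelling.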

[10] = Cell Viability - LYMP2-017 (AID 972); note: nearly all actives have a fitted effect of over 55% in size
Procedure, shortened: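 Human lymphoblastoid cells (2500/well) were seeded in complete medium, held 5 hr at 37 C, then exposed to compounds for 24 hr at 37 C. Intracellular ATP was read by CellTiter-Glo luminescence after 30 min at room temperature, with AC50 values from Hill-equation fits.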

[11] = Cell Viability - LYMP2-021 (AID 974);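 note: compound exposure lasts 24 hours at 37 °C; nearly all actives have a fitted effect of over 55% in size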
Procedure, shortened: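 Human lymphoblastoid cells (2500/well) were preincubated 5 hr at 37 C, then exposed to compounds for 24 hr at 37 C in complete medium. Intracellular ATP was read by CellTiter-Glo luminescence; AC50 came from Hill-equation fits of concentration-response data.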

[12] = Cell Viability - LYMP2-016 (AID 984); note: nearly all actives have a fitted effect of over 55% in size
Procedure, shortened: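 Acute toxicity in a Coriell human lymphoblastoid line is scored as loss of intracellular ATP over 24 h of treatment in complete medium. CellTiter-Glo signal is fitted across concentrations with the Hill equation to give AC50.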

[13] = Cell Viability - LYMP1-002 - Assay at 24 hr (AID 993)
Procedure, shortened: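 Human lymphoblastoid LYMP1-002 cells, 2500/well in complete medium, were treated with compounds for 24 h at 37 C; intracellular ATP was read by CellTiter-Glo luminescence. AC50 values came from Hill-equation fits of qHTS concentration-response data.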

[14] = molecular target: Vitamin D3 receptor (Homo sapiens) (UniProt P11473); experiment: qHTS assay for small molecule agonists of vitamin D receptor signaling (AID 588543; calls by dose curve)
Sequence of Vitamin D3 receptor (Homo sapiens) (P11473 whole entry, looked up): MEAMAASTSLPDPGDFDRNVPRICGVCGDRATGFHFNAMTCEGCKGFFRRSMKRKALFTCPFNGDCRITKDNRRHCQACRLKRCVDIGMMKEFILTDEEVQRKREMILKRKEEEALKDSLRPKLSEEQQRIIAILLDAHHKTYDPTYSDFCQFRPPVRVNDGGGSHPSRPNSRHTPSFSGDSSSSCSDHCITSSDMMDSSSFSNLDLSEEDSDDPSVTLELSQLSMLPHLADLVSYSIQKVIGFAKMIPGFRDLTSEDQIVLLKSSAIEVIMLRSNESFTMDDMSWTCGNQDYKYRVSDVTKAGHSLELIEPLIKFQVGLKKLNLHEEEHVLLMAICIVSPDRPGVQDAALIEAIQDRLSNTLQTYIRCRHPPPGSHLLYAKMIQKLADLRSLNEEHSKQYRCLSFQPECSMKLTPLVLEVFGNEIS
Procedure, shortened: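 qHTS in agonist mode: compound titrations stimulate a VDR-driven β-lactamase reporter in HEK293T cells over 16 h at 37 °C. Response normalized to 50 nM 1α,25-dihydroxyvitamin D3 = 100%, DMSO = 0%; Hill fitting gives EC50 and maximal response.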

[15] = qHTS assay for small molecule disruptors of the mitochondrial membrane potential - 5 hr assay (AID 651755; calls by dose curve; note: nearly all actives have a fitted effect of over 40% in size)
Procedure, shortened: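 HepG2 cells, attached overnight at 37C, were exposed to compound or DMSO for 5 hr at 37C, 5% CO2. Mito-MPS dye was then added for 30 min, and fluorescence read at 490/535 nm (monomers) and 540/590 nm (aggregates).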

[16] = molecular target: Tumor necrosis factor (Homo sapiens) (UniProt P01375); experiment: qHTS assay to identify small molecules that stimulate Tumor Necrosis Factor-alpha (TNF-alpha) secretion (AID 651757; active = well fitted curve in the direction sought with a large enough effect in the signal ratio; the % refers to the signal ratio)
Sequence of Tumor necrosis factor (Homo sapiens) (P01375 whole entry, looked up): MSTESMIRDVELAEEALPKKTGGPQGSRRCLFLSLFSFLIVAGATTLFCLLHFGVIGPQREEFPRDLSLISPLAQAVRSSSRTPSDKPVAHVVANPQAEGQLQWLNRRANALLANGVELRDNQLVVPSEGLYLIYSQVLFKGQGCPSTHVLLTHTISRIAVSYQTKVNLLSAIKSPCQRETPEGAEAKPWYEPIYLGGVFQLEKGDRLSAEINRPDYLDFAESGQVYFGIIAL
Procedure, shortened: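 THP-1 cells were exposed to compounds for 17 hrs at 37 C, after which secreted TNF-alpha was measured by homogeneous HTRF (TR-FRET) using cryptate- and XL665-labeled anti-TNF-alpha antibodies, read after 3 hr at room temperature.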

[17] = molecular target: Nuclear receptor ROR-gamma (Homo sapiens) (UniProt P51449); experiment: qHTS assay for small molecule antagonists of the retinoid-related orphan receptor gamma (ROR-gamma) signaling pathway (AID 651802); note: nearly all actives have a fitted effect of over 60% in size
Sequence of Nuclear receptor ROR-gamma (Homo sapiens) (P51449 whole entry, looked up): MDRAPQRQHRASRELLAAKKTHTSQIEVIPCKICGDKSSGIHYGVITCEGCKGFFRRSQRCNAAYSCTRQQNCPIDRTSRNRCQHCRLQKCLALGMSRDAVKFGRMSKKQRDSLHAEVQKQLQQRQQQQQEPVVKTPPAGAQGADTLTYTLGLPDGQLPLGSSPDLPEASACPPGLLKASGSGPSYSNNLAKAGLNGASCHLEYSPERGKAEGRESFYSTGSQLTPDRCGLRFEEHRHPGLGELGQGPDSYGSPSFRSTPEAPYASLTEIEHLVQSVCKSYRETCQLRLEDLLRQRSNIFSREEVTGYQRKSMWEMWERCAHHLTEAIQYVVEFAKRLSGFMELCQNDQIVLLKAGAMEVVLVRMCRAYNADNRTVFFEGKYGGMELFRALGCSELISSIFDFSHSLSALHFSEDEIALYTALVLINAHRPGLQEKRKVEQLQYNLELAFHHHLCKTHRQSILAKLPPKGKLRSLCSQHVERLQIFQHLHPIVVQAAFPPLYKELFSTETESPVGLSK
Procedure, shortened: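 CHO cells carrying TET-inducible ROR-gamma and an ROR response element–luciferase reporter were exposed to compound, then induced with doxycycline. After 16hr at 37C, luminescence was read; lower signal indicates antagonism.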

[18] = molecular target: Nuclear receptor subfamily 1 group I member 2 (Rattus norvegicus) (UniProt Q9R1A7); experiment: qHTS assay for small molecule activators of the rat pregnane X receptor (rPXR) signaling pathway (AID 651751; call rule not given here); details: rPXR reporter cells, luciferase (One-Glo), 24 h
Sequence of Nuclear receptor subfamily 1 group I member 2 (Rattus norvegicus) (Q9R1A7 whole entry, looked up): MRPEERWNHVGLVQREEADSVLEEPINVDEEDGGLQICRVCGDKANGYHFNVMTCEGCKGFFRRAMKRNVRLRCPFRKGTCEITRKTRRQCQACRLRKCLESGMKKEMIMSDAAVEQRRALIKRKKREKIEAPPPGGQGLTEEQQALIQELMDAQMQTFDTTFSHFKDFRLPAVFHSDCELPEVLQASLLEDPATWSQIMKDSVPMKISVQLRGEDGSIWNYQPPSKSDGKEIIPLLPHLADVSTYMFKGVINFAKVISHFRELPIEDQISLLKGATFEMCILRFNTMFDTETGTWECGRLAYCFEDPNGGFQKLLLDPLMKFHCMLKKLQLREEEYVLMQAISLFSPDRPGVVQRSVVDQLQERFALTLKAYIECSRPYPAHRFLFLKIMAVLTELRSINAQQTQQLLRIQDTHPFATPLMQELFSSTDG

[19] = qHTS assay for small molecule activators of the human pregnane X receptor (PXR) signaling pathway (AID 720659; call rule not given here)
[20] = qHTS assay for small molecule agonists of the antioxidant response element (ARE) signaling pathway measured by Nrf2-dependant transcriptional activity - cell viability counter screen (AID 720653; active = well fitted curve in the direction sought with a large enough effect in the repeat runs; an effect the other way counts as inactive or inconclusive); details: ARE-bla HepG2 viability, CellTiter-Glo ATP luminescence, 16 h; stronger effect = lower value
Procedure, shortened: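 ARE-bla HepG2 cells (2,000/well) rested 5 hrs at 37C/5% CO2, then exposed to compounds in DMSO for 16 hrs. Viability was read in the same wells as intracellular ATP by luminescence, 30 min at room temperature after reagent addition.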

| SMILES | Potency [1] | Potency [2] | Potency [3] | outcome [4] | caspase-3 activation [5] [%] | Potency [6] | outcome [7] | Potency [8] | Potency [9] | Potency [10] | Potency [11] | Potency [12] | Potency [13] | outcome [14] | Potency [15] | outcome [16] | Potency [17] | max response [18] | outcome [19] | max response [20] |
| --- | --- | --- | --- | --- | --- | --- | --- | --- | --- | --- | --- | --- | --- | --- | --- | --- | --- | --- | --- | --- |
| CC(C)[C@]12CC(=O)[C@H](C)[C@H]1C2 | inactive | inactive | inactive | inactive | -0.456 | inactive | inactive | inactive | inactive | inactive | inactive | inactive | inactive | inactive | inactive | inactive | inactive | 2.33% and 6.9% | inactive |  |
| Nc1ccc2ccccc2c1 | inactive | inactive | inactive |  | 2.15 |  | inactive |  | inactive | inactive | inactive | inactive |  | inactive | inactive | inactive | inactive |  | inactive |  |
| CCCBr | inactive | inactive | inactive | inactive | 2.6 | inactive |  | inactive | inactive | inactive | inactive | inactive |  | inactive | inactive | inactive | inactive | -1.34% | inactive | -3.32% |
| CC(C)(C)C(O)(CCc1ccc(Cl)cc1)Cn1cncn1 (stereo not given) | inactive | inactive | inactive | inactive |  | 0.501 µM (active) | inactive | inactive | inactive |  | inactive | inactive | inactive | inactive | inactive | inactive |  |  |  | -4.58% and -0.482% |
| O=C(O)C(Cl)(Cl)Br | inactive | inactive | inactive | inactive | 1.91 | inactive | inactive | inactive | inactive | inactive | inactive | inactive | inactive | inactive | inactive | inactive | inactive | 3.3% | inactive | -4.89% |
| CCCCCC[N+](=O)[O-] | inactive | inactive | inactive | inactive | -0.935 | inactive |  | inactive |  | inactive | inactive | inactive | inactive | inactive | inactive | inactive | inactive | 1.74% | inactive | 8% |
| Oc1cccc(Cl)c1 | inactive | inactive | inactive | inactive | -0.037 | inactive |  | inactive | inactive | inactive | inactive | inactive |  | inactive | inactive | inactive | inactive | 1.59% | inactive | -6.82% |
| OCC(Cl)CCl (stereo not given) | inactive | inactive | inactive | inactive | 1.15 | inactive | inactive | inactive | inactive | inactive |  |  | inactive | inactive | inactive | inactive | inactive | 2.56% | inactive | -10.2% |
